Hit rate of the full screen: of about 16,000 compounds, about 5,800 (36%) were called active. Not shown: some 23% with an inconclusive outcome. The call rests on the fitted dose curve; in most records, active means well fitted curve in the direction sought with a large enough effect; inconclusive means small, poorly fitted or top-dose-only effect, or effect the other way; inactive means no such curve, though single readings can be large or run the other way. The list shows a part of the results.
Each molecule was assayed against Cytochrome P450 2C19 (Homo sapiens) (UniProt P33261) (assay: Cytochrome panel assay with activity outcomes). Settings: recombinant CYP, pro-luciferin dealkylation, luminescence, p450-cyp2c19; series mostly up to 57.1 µM; activity, negative = inhibition: at the top concentration.
Chain of Cytochrome P450 2C19 (Homo sapiens) (P33261 whole entry, looked up): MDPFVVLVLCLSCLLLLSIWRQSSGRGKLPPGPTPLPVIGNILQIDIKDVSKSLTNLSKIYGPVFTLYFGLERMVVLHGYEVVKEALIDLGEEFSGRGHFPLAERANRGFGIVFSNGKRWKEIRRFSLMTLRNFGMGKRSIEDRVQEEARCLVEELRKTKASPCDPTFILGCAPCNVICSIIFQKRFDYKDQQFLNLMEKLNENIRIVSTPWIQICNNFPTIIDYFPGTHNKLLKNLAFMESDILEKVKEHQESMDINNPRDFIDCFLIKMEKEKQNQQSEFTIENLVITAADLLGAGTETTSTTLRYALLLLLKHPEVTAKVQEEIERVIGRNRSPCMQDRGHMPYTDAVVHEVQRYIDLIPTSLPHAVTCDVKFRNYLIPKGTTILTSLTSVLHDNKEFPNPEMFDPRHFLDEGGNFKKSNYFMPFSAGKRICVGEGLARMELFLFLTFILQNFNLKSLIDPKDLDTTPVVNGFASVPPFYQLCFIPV
On the % scale 0 is the no-effect control and ±100 the full control effect.

activity, negative = inhibition, inactive:
CCOC(=O)CCN1C(=O)[C@H]2[C@H]3[C@H](O)[C@H](O)C/C(=N/OC[C@@H](O)COCc4ccco4)[C@H]3CC[C@@H]2C1=O 34% [at 11.4 µM]
O=C(c1ccncc1)N1CCC2(CC1)CN(C(c1ccccc1)c1ccccc1)C2 -40.4%
CC(C)NCC[C@@H](O)c1cc2ccccc2o1 31.3% [at 11.4 µM]
O=C(O)CN(CCN(CC(=O)O)CC(=O)O)CCN(CC(=O)O)CC(=O)O -18.6%
CC1(C)OCC([C@H](O)C2=CCCCC2=O)CO1 2.21% [at 11.4 µM]
CC(C)C(=O)N[C@@H]1CCCN1C(=O)/C=C\c1ccccc1 -31.2% [at 11.4 µM]
CCOC(=O)CCN1C(=O)[C@H]2[C@H]3[C@H](O)[C@H](O)C/C(=N/OC/C=C(\C)CCC=C(C)C)[C@H]3CC[C@@H]2C1=O 12.1% [at 11.4 µM]
CN(C)CC/C=C1\c2ccccc2CSc2ccccc21 -12.9% [at 25.6 µM]
CCOc1ccc(/C(O)=C2/C(=O)C(=O)N(CCOCCO)C2c2cccnc2)cc1 (stereo unspecified) -4.48%
COc1ncc2nc(-c3ccc(F)cc3)c(=O)n(C)c2n1 -5.58%
CSCC[C@@H]1NC(=O)C/C=C\[C@@H](C)COC(=O)[C@H](C)COC1=O -10.8% [at 11.4 µM]
C[C@H]1CCCC=CC2C[C@H](OC(=O)CN(C)C)C[C@@H]2[C@@H](O)/C=C\C(=O)O1 (stereo partly specified) 8.1% [at 11.4 µM]
COCCNc1ncnc2ccc(-c3ccccc3CN(C)C)cc12 30.9%
CN(C)C[C@H]1CCC2=C(C1=O)C(c1ccc(Cl)c(Cl)c1)C1=C(CC[C@H](CN(C)C)C1=O)O2 13.9% [at 11.4 µM]
COC(Cc1nnc(SC)n1-c1ccccc1)OC -17%
COc1cc2c(cc1OC)[C@H](c1ccccc1)CN(C)CC2 -2.52%
COc1cccc(-c2nc(NC3CCNCC3)c3ccccc3n2)c1 8.48%
CCNc1ncc2nc(C)c(=O)n(C3CC3)c2n1 -22.7%
NCC[C@H]1CCC[C@H](CCN)N1 -4.62%
N#Cc1cccc(-c2nc(Nc3ccccc3)c3ccccc3n2)c1 15.4%
CN1CCN(c2ncc3ncc(=O)n(Cc4cccs4)c3n2)CC1 -40.5%
Cc1cc(NC(=O)CCC(=O)N(CC2CCCO2)C(C(=O)NC2CCCC2)c2cccnc2)no1 (stereo unspecified) -30%
CNc1ncncc1-c1ccccc1C -36.9%
NS(=O)(=O)c1cc2c(cc1Cl)=NC(CCC(=O)O)=NS=2(=O)O 22.1% [at 11.4 µM]
CCN(CC)S(=O)(=O)c1cc(C(=O)Nc2ccccc2C(=O)O)ccc1OC -24.1%
COc1ccc(C2=Nc3cccc4cccc(c34)N2)cc1 -28.3%
O=c1[nH]c2cc([N+](=O)[O-])c([N+](=O)[O-])cc2[nH]c1=O -12.4%
O=C(/C=C/c1ccc(Br)cc1)NC1CCCCCC1 -28.3%
CC(C)CCN1CC(C(=O)N2CCN(c3ccc(F)cc3)CC2)CC1=O (stereo unspecified) -56.6%
Nc1ncnc2c1ncn2C[C@@H](O)C(=O)O -17.6% [at 11.4 µM]
COc1ccc(C(=O)N2CCC3(CC2)CCN(c2ccncc2)CC3)cc1 5.92%
CN1CCCN(C2C3CC4CC(C3)CC2C4)CC1 (stereo unspecified) -11.6%
O=C(O)CCCCCCCC(=O)O 14.9%
O=C1NC(O)=NC1(c1ccccc1)c1ccccc1 -20.5%
Cc1c(NC(=O)CN2C(=O)C3C4C=CC(C4)C3C2=O)c(=O)n(-c2ccccc2)n1C (stereo unspecified) -21.4%
COc1cccc(Nc2ncc3nc(C)c(=O)n(CCC#N)c3n2)c1 -15.9%
CCOc1ccc(-n2ccnc2SCC(=O)Nc2nnc(C)s2)cc1 -17.5%
Cc1ccc2nc(-c3ccc(NC(=O)c4ccc(N)cc4)c(S(=O)(=O)O)c3)sc2c1 0.214% [at 11.4 µM]
O=C(NNC(=O)C1CCCCC1)c1cnccn1 -21.2%
Cc1csc(NC(=O)CCNS(=O)(=O)c2ccc3c(c2)c(=O)n(C)c(=O)n3C)n1 7.51%
O=C(O)c1cc(-c2ccncc2)nc2ccccc12 15.6% [at 11.4 µM]
COc1ccccc1CN1CCCC2(CCN(C(=O)c3ccco3)CC2)C1 8.58%
Cn1c(=O)c2[nH]c(C3CCCC3)nc2n(C)c1=O 36.3%
COc1ccc(C2=NOC(C(=O)NCCN3CCOCC3)C2)cc1 (stereo unspecified) 23.8%
Cc1ccc(S(=O)(=O)Nc2ccccc2C(=O)c2ccc(C)c(C)c2)cc1 30.1% [at 11.4 µM]
c1ccc(-c2cccc(N3CC4(CCNCC4)C3)c2)cc1 -26.2%
O=C(O)c1cc(=O)[nH]c(SCc2ccccc2)n1 -23.4% [at 11.4 µM]

AC50, inactive:
CC(=O)N1CCC2(CCN(Cc3ccccc3)CC2)CC1

AC50, active:
CNC(=S)N1CCN(c2ccccc2OC)CC1 7.08 µM
CCOc1ccc(C(=O)Nc2cccc(-c3cc4ccccc4oc3=O)c2)cc1[N+](=O)[O-] 1.78 µM
Cc1[nH]n(-c2ccccc2)c(=O)c1CCOC(=O)c1cccc(C(F)(F)F)c1 3.55 µM
Cc1cc(OCc2nc(N)nc(N)c2-c2ccc(Cl)c(Cl)c2)ccc1[N+](=O)[O-] 3.16 µM
Cc1[nH]nc(N2CCCCCC2)c1[N+](=O)[O-] 6.31 µM
C=CCOC(=O)C1=C(C)NC(SCC(=O)OCC)=C(C#N)C1c1ccc(C)cc1 (stereo unspecified) 2.82 µM
Nc1ccc(-c2sc(N)nc2-c2ccccc2)cc1 7.94 µM
O=C(Nc1cccnc1)C1COc2ccccc2O1 (stereo unspecified) 11.2 µM
c1ccc(-c2nc(NCCCn3ccnc3)c3oc4ccccc4c3n2)cc1 0.158 µM
Cc1cccc(C)c1NC(=O)/C(C#N)=C/c1cccs1 4.47 µM
COc1ccccc1CNc1ccnc(-c2cccc(C#N)c2)n1 3.98 µM
COc1ccccc1-c1cncnc1NCc1cccnc1 3.16 µM
CN(C)c1ncc2nc(CCc3ccccc3)c(=O)n(C3CC3)c2n1 15.8 µM
CNCCCCCCCCSc1nc(C(C)C)ccc1C(=O)c1cccs1 15.8 µM
Cc1nn(C)c(Cl)c1NC(=O)OCc1ccc(Cl)cc1Cl 2.24 µM
COc1cc2c(cc1OC)C(C(=O)Nc1cccc(C)n1)C(c1cccnc1)N(C)C2=O (stereo unspecified) 0.251 µM
Cc1cccc(OC(=O)CN2C(=O)C3C4CCC(C4)C3C2=O)c1C (stereo unspecified) 3.98 µM
O=C1/C(=C/c2ccccc2)[C@@H](NC2CCCCC2)c2ccccc21 1.26 µM
CCCCCC(=O)Nc1cccc(-c2nc3ncccc3o2)c1 14.1 µM
COc1ccc2[nH]cc(CCNc3nc(-c4ccc(C(=O)N(C)C)cc4)nc4ccccc34)c2c1 3.16 µM
Cc1nc(SCC(=O)Nc2ccc3c(c2)OCCO3)c2oc3ccccc3c2n1 0.562 µM
N#C/C(=C\c1ccc(O)c(O)c1)C(=O)OCCc1cccs1 6.31 µM
Cc1nc2nc(SCC(=O)NCc3ccco3)nn2c(C)c1Cc1c(F)cccc1Cl 15.8 µM
CCOC(=O)C1=C(C)C(c2ccccc2OC)NC(=S)N1 (stereo unspecified) 5.62 µM
COc1cccc(NC(=S)NNC(=O)C(C)n2nc(C)c([N+](=O)[O-])c2C)c1 (stereo unspecified) 7.94 µM
COc1ncc2nc(-c3ccc(Cl)cc3)c(=O)n(C[C@H]3CCCO3)c2n1 10 µM
COC(=O)C1=C(C)OC(N)=C(C#N)C1c1cc(OC)ccc1OC (stereo unspecified) 7.94 µM
CC(Oc1ccc(-c2ccccc2)c(F)c1)c1ccn(S(=O)(=O)c2ccc(Cl)cc2)n1 (stereo unspecified) 3.55 µM
Cc1nc2cncnc2n(C2CC2)c1=O 3.98 µM
CS(=O)(=O)Nc1cccc(-c2ccc3ncnc(NCc4cccnc4)c3c2)c1 0.0501 µM
Cc1nc(NS(=O)(=O)c2ccccc2C)c2c3c(sc2n1)CCC3 8.91 µM
COC(=O)c1c(C)oc2ccc(N(C(=O)c3ccncc3)S(=O)(=O)c3ccccc3)cc12 0.631 µM
Cc1ccc(-c2nn(C)c(=O)c3ccccc23)cc1CNC(=O)Cn1nc(-c2ccccc2)c2ccccc2c1=O 7.94 µM
CCCC[C@@H]1C[C@H]1C(NC(=O)c1ccccc1)c1ccccc1C(F)(F)F (stereo partly specified) 0.501 µM
Cn1c(SC2CCCCC2=O)nnc1-c1ccncc1 (stereo unspecified) 7.08 µM
CC(C)CC1NC(=S)N(C2CCCCC2)C1=O (stereo unspecified) 7.94 µM
Cc1ccc(OCCCC(=O)Nc2ccccc2C(F)(F)F)cc1 6.31 µM
Cc1cnc(CNc2ncnc3ccc(-c4ccccc4C)cc23)cn1 15.8 µM
COc1cccc(-c2cncnc2NCc2cccc(C)c2)c1 0.794 µM
O=C(NCCOC12CC3CC(CC(C3)C1)C2)c1cccc(Br)c1 0.891 µM
O=C(CCCc1ccccc1)N1CCN(c2ccc([N+](=O)[O-])cc2)CC1 8.91 µM
COc1ccc2c(c1)CCc1c(C(=O)N3CCCCCC3)noc1-2 11.2 µM
CCNc1nnc(-c2ccncc2)s1 5.01 µM
Clc1ccc(CO[C@@H](Cn2ccnc2)c2ccc(Cl)cc2Cl)cc1 0.0631 µM
COc1cccc([C@@H]2Oc3ccc(OC)cc3/C(=N/OC[C@@H](O)COCc3ccco3)[C@@H]2O)c1 1.58 µM
CCn1c2ccccc2c2cnc(N=CN(C)C)c(C#N)c21 28.2 µM
O=C(c1cnccn1)N1CCC2(CCCN(Cc3nccs3)C2)CC1 15.8 µM
O=C(CSc1nnc(-c2ccncc2)n1Cc1ccccc1)Nc1nccs1 1.78 µM

From PubChem BioAssay AID1851 (National Center for Advancing Translational Sciences (NCATS), 2009)
